Test [1] has as its target Estrogen receptor (Homo sapiens) (UniProt P03372). Description: qHTS assay to identify small molecule antagonists of the estrogen receptor alpha (ER-alpha) signaling pathway using the BG1 cell line in the presence of 0.1 nM 17-beta-estradiol (AID 1259244). Also: nearly all actives have a fitted effect of over 50% in size. Also: potency is read from the fitted curve at half-maximal effect. In outline: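 Compounds were tested against 0.1 nM (final) 17beta-estradiol in VM7Luc4E2 cells, which express full-length ER-alpha and an ERE-luciferase reporter; luminescence was recorded following 22 h exposure.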
On the technique in general: qHTS replaces the single test concentration by a dilution series.

A short description of test [2]: qHTS assay to identify small molecule phospholipidosis (PLD) inducers (AID 1259344; active = well fitted curve in the direction sought with a large enough effect; an effect the other way counts as inactive or inconclusive). In outline: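 Cells (HepG2, 900 per well) attach for 4 h, receive LipidTOX Red and compound together, incubate 24 h at 37 C, are fixed 30 min with paraformaldehyde/Hoechst, then imaged at one site per well.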
The nature of test [3]: qHTS assay to identify small molecule HDAC inhibitors (AID 1259364). Also: potency is read from the fitted curve at half-maximal effect.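 Also: wild-type HCT-116 cells with endogenous class I/II HDAC activity; nearly all actives have a fitted effect of over 45% in size.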 In outline: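 Screening used wild-type human colon HCT-116 cells incubated overnight, dosed with compounds for 2 hours, and assayed with a homogeneous luminogenic HDAC I/II reagent for 30 minutes at room temperature.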
Test [4] in a line: qHTS assay to identify small molecule HDAC inhibitors - cell viability counter screen (AID 1259365). Also: nearly all actives have a fitted effect of over 50% in size. Also: potency is read from the fitted curve at half-maximal effect. A digest of the protocol: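 Cytotoxicity was gauged in wild-type HCT-116 cells after a brief 2hr treatment with DMSO-dissolved compounds at 37C and 5% CO2, using CellTiter-Glo luminescence developed for 30min at room temperature.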
Test [5] can be described thus: qHTS assay to identify small molecule antagonists of the sonic hedgehog signaling (Shh) pathway - cell viability counter screen (AID 1259367). Also: nearly all actives have a fitted effect of over 55% in size. Also: potency is read from the fitted curve at half-maximal effect. A digest of the protocol:
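Cytotoxicity was assessed in parallel with Shh reporter activity by measuring live-cell protease fluorescence (CellTiter-Fluor) in NIH/3T3 cells stably carrying Gli1-Luc, treated with compound under conditioned medium stimulation for 23 hr plus 1 hr reagent incubation.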

A short description of test [6]: qHTS assay to identify small molecule agonists of the sonic hedgehog signaling (Shh) pathway (AID 1259368; calls by dose curve;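 also: NIH/3T3-derived 3T3Gli1-Luc cells carrying a stable Gli1-driven firefly luciferase reporter; series mostly up to about 92 µM; nearly all actives have a fitted effect of over 15% in size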). A digest of the protocol: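 Hedgehog pathway agonism scored by increased firefly luciferase luminescence in 3T3Gli1-Luc cells treated 24 hr at 37 C; detection used a 30 min room-temperature reagent incubation.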
A short description of test [7]: qHTS assay to identify small molecule antagonists of the sonic hedgehog signaling (Shh) pathway (AID 1259369; calls by dose curve; also: nearly all actives have a fitted effect of over 45% in size; also: potency is read from the fitted curve at half-maximal effect). In outline:
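NIH/3T3 stable Gli1-Luc clone, 2,000 cells/well, 4hr settle; cpd + conditioned medium 24hr; Luc reagent 30min RT; luminescence.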

The target of test [8] is Estrogen receptor beta (Homo sapiens) (UniProt Q92731). In words: qHTS assay to identify small molecule agonists of the estrogen receptor beta (ER-beta) signaling pathway (AID 1259377; active = well fitted activation curve with a large enough effect in the signal ratio in the repeat runs, not every such curve was filed as active; the % refers to the signal ratio). In outline: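 Measured by fluorescence intensity from a B/G FRET beta-lactamase substrate (2 h, room temperature) in ER-beta-UAS-bla HEK293T cells treated with DMSO-dissolved compounds for 16 hr at 37C and 5% CO2.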
Estrogen receptor beta (Homo sapiens), sequence (Q92731 whole entry, looked up): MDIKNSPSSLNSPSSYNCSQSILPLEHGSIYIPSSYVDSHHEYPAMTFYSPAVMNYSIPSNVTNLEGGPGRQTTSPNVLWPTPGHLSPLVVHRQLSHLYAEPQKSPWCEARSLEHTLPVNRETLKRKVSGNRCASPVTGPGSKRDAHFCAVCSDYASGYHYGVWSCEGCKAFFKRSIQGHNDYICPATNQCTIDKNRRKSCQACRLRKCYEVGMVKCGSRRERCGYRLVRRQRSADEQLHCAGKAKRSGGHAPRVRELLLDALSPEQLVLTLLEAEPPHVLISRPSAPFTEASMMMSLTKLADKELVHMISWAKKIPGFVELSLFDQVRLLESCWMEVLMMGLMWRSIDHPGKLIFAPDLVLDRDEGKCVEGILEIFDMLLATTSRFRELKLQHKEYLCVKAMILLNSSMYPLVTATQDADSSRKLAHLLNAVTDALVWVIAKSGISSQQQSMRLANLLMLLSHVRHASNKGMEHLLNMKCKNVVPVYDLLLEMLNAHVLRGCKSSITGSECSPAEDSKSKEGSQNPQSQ

Test [9] in a line: qHTS assay to identify small molecule agonists of the androgen receptor (AR) signaling pathway in the presence of an antagonist - cell viability counter screen (AID 1259379).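 Also: MDA-kb2 human breast cancer cells carrying an MMTV luciferase reporter; series mostly up to about 92 µM; nearly all actives have a fitted effect of over 25% in size.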 In outline:
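MDA-kb2 viability measured by CellTiter-Fluor fluorescence in the same wells as the luciferase signal; nilutamide 3.0uM final; 15-point compound titration; 16 hr at 37C.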

Test [10] can be described thus: qHTS assay to identify small molecule agonists of the estrogen receptor beta (ER-beta) signaling pathway - cell viability counter screen (AID 1259380). Also: nearly all actives have a fitted effect of over 30% in size. Also: potency is read from the fitted curve at half-maximal effect. In outline:
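Measured: luminescence from CellTiter-Glo after 30 min at room temperature, added to wells already read for the LiveBLAzer FRET reporter (2 hr substrate); ER-beta-UAS-bla HEK293T cells had 16 hr compound treatment at 37C, 5% CO2.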

Test [11] can be described thus: qHTS assay to identify small molecule antagonists of the estrogen receptor beta (ER-beta) signaling pathway - cell viability counter screen (AID 1259382). Also: series mostly up to about 92 µM; nearly all actives have a fitted effect of over 55% in size. In outline:
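Readout: luminescence, CellTiter-Glo, same wells as bla assay. System: ER-beta-UAS-bla GripTite HEK293T, 2% charcoal-stripped FBS. Exposure: compounds plus 1nM 17-beta-estradiol, 16 hr, 37C.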

Test [12] concerns the target Estrogen receptor (Homo sapiens) (UniProt P03372). In words: qHTS assay to identify small molecule agonists of the estrogen receptor alpha (ER-alpha) signaling pathway in the presence of an antagonist (AID 1259383; calls by dose curve; also: nearly all actives have a fitted effect of over 15% in size; also: potency is read from the fitted curve at half-maximal effect; as to activation: top concentration of the series differs between compounds). A digest of the protocol: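 Quantitative HTS confirmation: compounds titrated at 15 concentrations onto estrogen-deprived VM7Luc4E2 cells carrying a four-ERE luciferase construct, with ICI-182,780 present at 10.0nM final. Signal is luminescence after 22hr exposure.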

Test [13] is described as follows: qHTS assay to identify small molecule agonists or antagonists of the thyroid stimulating hormone receptor (TSHR) signaling pathway - wild type cell line counter screen (AID 1259384; calls by dose curve). A digest of the protocol:
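Wild-type HEK293 cells were plated 18 h at 37 C/5% CO2, pin-dosed with compound plus Ro20-1724 medium, held 30 min at room temperature, then given cAMP-d2 and anti-cAMP-cryptate; fluorescence was read after 1 h. Fifteen concentrations, triplicate.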

For test [14], the target named is Thyrotropin receptor (Homo sapiens) (UniProt P16473). Description: qHTS assay to identify small molecule antagonists of the thyroid stimulating hormone receptor (TSHR) signaling pathway (AID 1259385; calls by dose curve; also: nearly all actives have a fitted effect of over 20% in size). In outline:
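TSHR-HEK293 cells were plated and held 18 h at 37C/5% CO2, then given compound plus Ro20-1724 and stimulated with TSH at 1.5 ng/mL final. After 30 min at room temperature, cAMP was detected with cAMP-d2/anti-cAMP-cryptate (1 h) by fluorescence.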

Test [15] is described as follows: qHTS assay to identify small molecule agonists of the estrogen receptor alpha (ER-alpha) signaling pathway in the presence of an antagonist - cell viability counter screen (AID 1259386).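 Also: cells exposed to compounds for 22 h at 37 °C before the viability read; nearly all actives have a fitted effect of over 30% in size.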 Also: potency is read from the fitted curve at half-maximal effect. In outline: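 The test measures whether compounds kill ER-alpha reporter cells (VM7Luc4E2) under antagonist co-treatment (ICI-182,780, 10.0nM). Fluorescence from CellTiter-Fluor is read after a 22hr exposure.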

The target of test [16] is Progesterone receptor (Homo sapiens) (UniProt P06401). Description: qHTS assay to identify small molecule agonists of the progesterone receptor (PR) signaling pathway (AID 1346784; calls by dose curve; also: nearly all actives have a fitted effect of over 30% in size; also: potency is read from the fitted curve at half-maximal effect). In outline: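 The screen uses PR-UAS-bla HEK 293T cells in charcoal-stripped serum (2%). Compounds are applied for 16 hr at 37C after a 6 hr pre-incubation, and reporter activity is detected with a FRET beta-lactamase substrate after 2 hr at room temperature.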
Progesterone receptor (Homo sapiens), sequence (P06401 whole entry, looked up): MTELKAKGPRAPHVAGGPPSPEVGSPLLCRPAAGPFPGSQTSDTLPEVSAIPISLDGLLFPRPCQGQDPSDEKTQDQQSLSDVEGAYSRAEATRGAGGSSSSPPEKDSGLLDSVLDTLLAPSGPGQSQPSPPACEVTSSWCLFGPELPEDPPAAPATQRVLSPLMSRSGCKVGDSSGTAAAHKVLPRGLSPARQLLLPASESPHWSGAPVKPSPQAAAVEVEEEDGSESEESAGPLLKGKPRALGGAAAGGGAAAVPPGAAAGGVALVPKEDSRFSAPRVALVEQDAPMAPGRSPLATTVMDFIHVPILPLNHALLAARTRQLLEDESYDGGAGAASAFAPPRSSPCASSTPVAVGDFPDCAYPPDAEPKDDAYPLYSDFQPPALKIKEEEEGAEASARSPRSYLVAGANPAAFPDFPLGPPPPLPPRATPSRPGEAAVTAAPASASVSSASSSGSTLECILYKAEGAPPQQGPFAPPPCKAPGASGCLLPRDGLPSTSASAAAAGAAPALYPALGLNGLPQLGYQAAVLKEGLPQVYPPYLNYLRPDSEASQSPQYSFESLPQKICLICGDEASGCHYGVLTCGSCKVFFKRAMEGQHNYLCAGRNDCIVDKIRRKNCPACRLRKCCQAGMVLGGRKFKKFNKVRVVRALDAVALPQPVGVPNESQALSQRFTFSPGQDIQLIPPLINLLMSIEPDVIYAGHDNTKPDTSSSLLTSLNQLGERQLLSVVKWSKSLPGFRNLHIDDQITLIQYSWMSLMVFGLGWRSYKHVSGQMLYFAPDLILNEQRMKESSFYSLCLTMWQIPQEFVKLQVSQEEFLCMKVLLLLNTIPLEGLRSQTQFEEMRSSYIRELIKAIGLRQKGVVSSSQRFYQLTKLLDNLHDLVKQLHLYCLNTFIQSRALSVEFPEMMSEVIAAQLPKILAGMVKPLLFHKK

The nature of test [17]: qHTS assay to identify small molecule agonists of the sonic hedgehog signaling (Shh) pathway - cell viability counter screen (AID 1259366). Also: nearly all actives have a fitted effect of over 50% in size. In outline: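 Stable Gli1-Luc NIH/3T3 clone, 2,000 cells/well. Compound exposure 24hr at 37C. Read-out: CellTiter-Fluor fluorescence.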
Test [18] has as its target Estrogen receptor beta (Homo sapiens) (UniProt Q92731). In words: qHTS assay to identify small molecule antagonists of the estrogen receptor beta (ER-beta) signaling pathway (AID 1259378; active = well fitted inhibition curve with a large enough effect in the signal ratio in the repeat runs, not every such curve was filed as active; the % refers to the signal ratio; also: potency is read from the fitted curve at half-maximal effect). A digest of the protocol:
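ER-beta-UAS-bla HEK293T (GripTite) cells in 2% charcoal-stripped FBS medium were preincubated 6 hr at 37C, dosed with compound, then stimulated with 1 nM E2 (final) for 16 hr; beta-lactamase reporter read by B/G FRET fluorescence after 2 hr substrate loading.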

We go through eight molecules from PubChem BioAssay (Tox21).

Several values for one entry are separate records, joined by “and”; a condition that tells them apart may be missing. Identical values can stand only once. Results filed as inconclusive are left out. Where a structure was tested more than once in an assay, its records may differ in their call. Activity calls are given as the source filed them. Unless noted, calls follow the shape of the dose curve; as a rule, active = well fitted curve in the direction sought with a large enough effect in the repeat runs; inconclusive = weak or mixed curves; inactive = no such curve, though single readings can be large; an effect the other way counts as inactive or inconclusive.

Estrogen receptor (Homo sapiens), sequence (P03372 whole entry, looked up): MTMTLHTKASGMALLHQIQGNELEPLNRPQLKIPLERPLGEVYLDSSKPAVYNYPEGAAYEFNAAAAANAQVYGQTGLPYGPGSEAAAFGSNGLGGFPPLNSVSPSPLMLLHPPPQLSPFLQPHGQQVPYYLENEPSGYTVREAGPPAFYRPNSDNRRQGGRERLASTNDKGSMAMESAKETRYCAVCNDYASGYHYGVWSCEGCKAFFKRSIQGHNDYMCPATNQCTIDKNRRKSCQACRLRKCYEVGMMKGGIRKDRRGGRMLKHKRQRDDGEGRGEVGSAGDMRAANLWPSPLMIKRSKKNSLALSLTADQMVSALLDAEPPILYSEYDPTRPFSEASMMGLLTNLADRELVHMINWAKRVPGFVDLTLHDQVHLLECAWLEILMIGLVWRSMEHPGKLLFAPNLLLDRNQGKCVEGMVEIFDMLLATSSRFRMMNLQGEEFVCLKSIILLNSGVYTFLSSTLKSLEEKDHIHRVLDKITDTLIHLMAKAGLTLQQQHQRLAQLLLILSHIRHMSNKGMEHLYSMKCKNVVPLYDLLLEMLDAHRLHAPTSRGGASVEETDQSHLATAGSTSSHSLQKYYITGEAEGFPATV
Thyrotropin receptor (Homo sapiens), sequence (P16473 whole entry, looked up): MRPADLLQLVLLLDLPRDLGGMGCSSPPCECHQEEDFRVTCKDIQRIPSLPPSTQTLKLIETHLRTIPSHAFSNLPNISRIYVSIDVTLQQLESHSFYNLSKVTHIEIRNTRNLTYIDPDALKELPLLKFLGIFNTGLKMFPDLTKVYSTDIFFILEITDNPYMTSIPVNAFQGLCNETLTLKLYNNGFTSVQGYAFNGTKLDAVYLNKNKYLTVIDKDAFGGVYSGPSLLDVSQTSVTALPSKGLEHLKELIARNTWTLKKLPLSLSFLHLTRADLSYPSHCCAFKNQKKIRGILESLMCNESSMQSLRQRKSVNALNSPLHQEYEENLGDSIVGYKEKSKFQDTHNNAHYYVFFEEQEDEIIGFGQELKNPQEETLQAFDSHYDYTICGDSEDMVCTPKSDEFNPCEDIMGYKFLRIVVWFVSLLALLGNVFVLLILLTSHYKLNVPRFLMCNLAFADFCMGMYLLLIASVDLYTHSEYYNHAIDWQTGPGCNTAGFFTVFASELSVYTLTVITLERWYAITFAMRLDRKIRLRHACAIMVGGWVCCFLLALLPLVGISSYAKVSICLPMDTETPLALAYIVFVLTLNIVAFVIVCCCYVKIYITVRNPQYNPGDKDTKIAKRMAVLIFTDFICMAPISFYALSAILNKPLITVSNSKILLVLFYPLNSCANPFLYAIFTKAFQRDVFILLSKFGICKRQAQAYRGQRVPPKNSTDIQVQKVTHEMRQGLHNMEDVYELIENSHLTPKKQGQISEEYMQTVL

Take `COc1nc(C)nc(Cl)c1NC1=NCCN1`: the Potency result in test [1], in test [2], in [3], in test [4], in test [5] and in test [6] was “inactive” in each case. Further, the Potency entry in test [7], in [9], in test [10], in test [11], in [12] and in [13] was “inactive” throughout. The Potency result in test [14], in test [15] and in [16] was “inactive” each time. Besides, the molecule was classed as inactive in test [8].
`C=C(C)C1CC=C(C)C(OC(C)=O)C1` (stereo not given): the Potency result in test [1], in test [3], in [4], in test [17], in test [5] and in test [6] was “inactive” each time. Moreover, the Potency result in test [7], in [9], in test [10], in test [11], in test [12] and in test [13] was “inactive” throughout. For the same molecule, the Potency result in test [14], in test [15] and in test [16] was “inactive” each time. Moreover, the result in test [8] was inactive.
In the case of `NCCO`, the Potency result in test [1], in [2], in [4], in test [17], in test [6] and in [9] was “inactive” throughout. For the same molecule, the Potency result in test [10], in test [11], in test [12], in test [13], in test [14] and in test [15] was “inactive” throughout. In addition, the Potency result in [16] was “inactive”. The Potency entry in test [5] is “inactive and 43.3 µM (active)”; in [7], “inactive and 15.4 µM (active)”.
As for `C=C(C)C(=O)O`, the Potency result in test [1], in test [3], in test [4], in [17], in test [5] and in test [6] was “inactive” in each case. The Potency entry in [7], in test [9], in test [10], in test [11], in [12] and in [15] was “inactive” in each case. Also, in test [8], the result was inactive.
Take `O=C(OCc1ccccc1)c1ccc(O)cc1`: the Potency entry in test [1], in test [2], in test [4], in test [17], in test [6] and in [9] was “inactive” in each case. The Potency entry in [10], in [11], in test [13], in test [14] and in [16] was “inactive” throughout. In addition, the Potency in test [3] was 12.2 µM (active) and 11.9 µM (active); in test [5], 68.6 µM (active) and inactive; in test [7], 43.3 µM (active) and inactive; in test [18], 19.3 µM (active); in [12], 30.6 µM (active) and 29.8 µM (active).
`CN(C)c1ccc2nc3ccc(=[N+](C)C)cc-3sc2c1`: the Potency in [1] was 26.2 µM (active) and 27.3 µM (active) and 29.8 µM (active); in test [3], 11.7 µM (active) and 10.9 µM (active) and 13.3 µM (active); in test [4] it was 11.7 µM (active) and 24.3 µM (active) and 11.9 µM (active); in test [5], 54.5 µM (active); in test [7], 739 nM (active) and 1.09 µM (active) and 596 nM (active); in [10] it was 2.08 µM (active) and 27.3 µM (active) and 3.76 µM (active). For the same molecule, in test [15], the Potency was 33 µM (active) and 27.3 µM (active) and 15 µM (active). Also, the Potency result in [2], in test [6], in test [12] and in test [16] was “inactive” in each case.
`[Cl][In]([Cl])[Cl]`: the Potency result in test [1], in [2], in test [3], in [4], in [5] and in [6] was “inactive” in each case. In addition, the Potency entry in test [9], in [11] and in test [12] was “inactive” each time. In [16], the Potency entry was “inactive and 27.3 µM (active)”.
For the molecule `c1ccc2c(c1)CCCC2C1=NCCN1` (stereo not given), the Potency result in test [1], in test [2], in test [3], in [4], in test [5] and in test [6] was “inactive” in each case. In addition, the Potency result in [9], in test [10], in test [11], in test [12], in test [13] and in [14] was “inactive” each time. Further, the Potency result in test [16] is “inactive”.
